The record followed here is ChEMBL document CHEMBL3988442, “University of Dundee, Small-Polar-MMV Screening Library” (2021).

Design in all cases: scale not given: direction of the effect not stated beside the values
Assay [1] has as its target Protein translocase subunit SecA (Escherichia coli (strain K12)) (UniProt P10408). Briefly: Assay to Identify E. coli SecA ATPase Inhibitors. The conditions noted are these: 30 µM. Format: functional.
In assay [2] the target is T1, Ubiquitin-activating enzyme e1, putative (Leishmania donovani (strain BPK282A1)) (UniProt E9BSI1).
T1 sequence (whole entry): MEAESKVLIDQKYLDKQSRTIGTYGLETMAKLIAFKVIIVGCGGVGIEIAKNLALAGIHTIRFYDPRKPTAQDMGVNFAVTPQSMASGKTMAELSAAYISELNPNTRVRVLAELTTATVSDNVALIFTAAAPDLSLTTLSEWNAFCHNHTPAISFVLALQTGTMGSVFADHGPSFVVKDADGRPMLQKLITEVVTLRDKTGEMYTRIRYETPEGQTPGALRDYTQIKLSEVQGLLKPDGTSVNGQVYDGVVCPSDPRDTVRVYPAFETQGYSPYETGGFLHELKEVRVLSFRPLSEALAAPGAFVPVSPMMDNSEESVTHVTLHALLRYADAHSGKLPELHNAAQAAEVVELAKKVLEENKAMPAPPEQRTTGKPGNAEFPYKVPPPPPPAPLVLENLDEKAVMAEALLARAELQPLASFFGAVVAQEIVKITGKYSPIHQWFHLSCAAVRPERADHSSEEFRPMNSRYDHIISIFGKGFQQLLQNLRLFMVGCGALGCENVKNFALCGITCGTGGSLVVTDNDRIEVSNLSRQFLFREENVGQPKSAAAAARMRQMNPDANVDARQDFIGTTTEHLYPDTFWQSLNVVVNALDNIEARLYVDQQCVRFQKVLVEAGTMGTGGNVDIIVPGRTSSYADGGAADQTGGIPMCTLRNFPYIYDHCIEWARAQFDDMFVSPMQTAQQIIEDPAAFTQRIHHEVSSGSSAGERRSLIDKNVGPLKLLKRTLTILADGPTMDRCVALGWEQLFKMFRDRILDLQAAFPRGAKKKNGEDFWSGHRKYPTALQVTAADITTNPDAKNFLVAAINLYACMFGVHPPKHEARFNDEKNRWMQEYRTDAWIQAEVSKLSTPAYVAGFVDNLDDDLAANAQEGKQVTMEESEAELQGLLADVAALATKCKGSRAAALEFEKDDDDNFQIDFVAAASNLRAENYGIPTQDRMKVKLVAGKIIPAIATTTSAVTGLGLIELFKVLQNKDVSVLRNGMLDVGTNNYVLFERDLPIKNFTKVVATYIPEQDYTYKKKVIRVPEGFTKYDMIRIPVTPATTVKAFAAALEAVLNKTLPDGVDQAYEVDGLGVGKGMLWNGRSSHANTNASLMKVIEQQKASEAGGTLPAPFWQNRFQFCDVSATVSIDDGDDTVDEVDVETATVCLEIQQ
Briefly: Leishmania donovani Ubiquitin Activating Enzyme (LdE1). Format: functional. The settings on record: 30 µM.

In assay [3] the target is AMP-activated protein kinase, AMPK (Homo sapiens) (UniProt P54646+O43741+P54619+Q9UGJ0+Q9Y478+Q13131+Q9UGI9). Briefly: AMP-dependent Kinase enzyme assay. An in vitro enzyme assay that detects ADP turnover that is directly proportional to AMPK activity. This uses naive AMPK that is activated during the assay with MK-8722. Format: functional. The settings on record: 30 µM.

The target of assay [4] is Sialic acid-binding Ig-like lectin 9 (Homo sapiens) (UniProt Q9Y336). Briefly: Hs-Siglec9 ALPHAscreen SOP 20170721. The conditions noted are these: 10 µM. On the technique in general: Alpha assays give light when donor and acceptor beads are brought close together.
The subject of a further assay is Trypanosoma cruzi. Briefly: Trypanosoma cruzi phosphomannomutase and mannose-1-phosphate guanylyltransferase assay. Format: functional. The conditions noted are these: 10 µM.
Assay [5] has as its target T2, Arginase-2, mitochondrial (Homo sapiens) (UniProt P78540).
T2 sequence (whole entry): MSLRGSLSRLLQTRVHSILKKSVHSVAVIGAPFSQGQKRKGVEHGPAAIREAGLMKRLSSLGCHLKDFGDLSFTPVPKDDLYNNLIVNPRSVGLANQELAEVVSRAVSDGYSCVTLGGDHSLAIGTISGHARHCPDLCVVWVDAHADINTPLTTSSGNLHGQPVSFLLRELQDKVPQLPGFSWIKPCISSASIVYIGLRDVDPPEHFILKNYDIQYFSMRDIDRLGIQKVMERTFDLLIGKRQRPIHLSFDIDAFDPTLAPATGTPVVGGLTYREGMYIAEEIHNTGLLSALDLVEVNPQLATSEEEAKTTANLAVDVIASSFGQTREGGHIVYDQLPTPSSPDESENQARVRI
Briefly: in vitro enzyme assay to detect the production of urea directly proportional to the activity of Arginase II. Also: in the data most compounds retested in dose-response had high values. The class given is functional. The settings on record: 33.3 µM.

Assay [6] deals with T3, Proteasome subunit beta (Trypanosoma cruzi) (UniProt O96673).
T3 sequence (whole entry): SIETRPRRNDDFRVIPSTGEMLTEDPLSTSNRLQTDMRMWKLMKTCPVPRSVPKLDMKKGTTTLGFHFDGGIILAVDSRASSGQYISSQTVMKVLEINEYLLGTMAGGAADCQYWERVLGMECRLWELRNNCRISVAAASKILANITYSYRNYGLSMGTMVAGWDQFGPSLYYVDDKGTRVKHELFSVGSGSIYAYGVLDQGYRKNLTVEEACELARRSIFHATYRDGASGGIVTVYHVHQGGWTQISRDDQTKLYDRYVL
Briefly: Trypanosoma cruzi proteasome chymotrypsin-like activity (TcProtChymo) assay. Also: in the data most compounds retested in dose-response had high values. The class given is functional. The settings on record: 9.37 µM.

The species named for another assay is Homo sapiens. Briefly: To identify inhibition of the IFN signalling (Jak-Stat) pathway via expression of an eGFP reporter gene under the control of an IFN-stimulated response element (ISRE) containing MxA promoter. Format: functional. The conditions noted are these: 30 µM. On the technique in general: In a reporter assay the amount or activity of a reporter protein is the signal.

For assay [7], the target named is T4, Tyrosyl-tRNA synthetase, putative (Trypanosoma cruzi (strain CL Brener)) (UniProt Q4DSP6).
T4 sequence (whole entry): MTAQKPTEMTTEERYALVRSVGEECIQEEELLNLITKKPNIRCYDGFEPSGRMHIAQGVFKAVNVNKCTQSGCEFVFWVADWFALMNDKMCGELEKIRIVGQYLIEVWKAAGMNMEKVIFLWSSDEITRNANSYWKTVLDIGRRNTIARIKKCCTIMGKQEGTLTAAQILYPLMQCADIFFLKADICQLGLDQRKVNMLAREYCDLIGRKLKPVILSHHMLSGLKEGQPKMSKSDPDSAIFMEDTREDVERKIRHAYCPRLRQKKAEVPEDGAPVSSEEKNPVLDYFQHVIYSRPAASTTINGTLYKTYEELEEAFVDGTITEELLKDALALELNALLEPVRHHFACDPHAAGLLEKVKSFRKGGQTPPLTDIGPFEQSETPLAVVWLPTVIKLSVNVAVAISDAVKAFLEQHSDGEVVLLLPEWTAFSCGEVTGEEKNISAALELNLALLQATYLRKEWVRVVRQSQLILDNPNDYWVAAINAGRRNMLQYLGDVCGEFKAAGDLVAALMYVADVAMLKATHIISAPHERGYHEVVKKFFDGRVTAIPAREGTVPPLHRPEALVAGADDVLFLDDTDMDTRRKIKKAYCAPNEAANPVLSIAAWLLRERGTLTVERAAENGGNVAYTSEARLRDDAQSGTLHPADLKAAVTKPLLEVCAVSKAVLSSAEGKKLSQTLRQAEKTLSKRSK
Briefly: Trypanosoma cruzi tyrosyl tRNA synthetase (TcYRS) _High Tyrosine SOP. Also: in the data most compounds retested in dose-response had high values. The class given is functional. The settings on record: 30 µM.

Assay [8] has as its target T4, Tyrosyl-tRNA synthetase, putative (Trypanosoma cruzi (strain CL Brener)). Briefly: Trypanosoma cruzi tyrosyl tRNA synthetase (TcYRS) SOP. Format: functional. The settings on record: 30 µM.
The target in assay [9] is Chromo domain-containing protein 1 (Saccharomyces cerevisiae (strain ATCC 204508 / S288c) (Baker's yeast)) (UniProt P32657). Briefly: ScCHD-1 Enzyme Inhibition Assay. Also: in the data most compounds retested in dose-response had high values. The class given is functional. The settings on record: 30 µM.

For some assays here: Results with a measured potency or affinity are listed apart.

Chain of Chromo domain-containing protein 1 (Saccharomyces cerevisiae (strain ATCC 204508 / S288c) (Baker's yeast)) (P32657 whole entry, the tested form may be a part): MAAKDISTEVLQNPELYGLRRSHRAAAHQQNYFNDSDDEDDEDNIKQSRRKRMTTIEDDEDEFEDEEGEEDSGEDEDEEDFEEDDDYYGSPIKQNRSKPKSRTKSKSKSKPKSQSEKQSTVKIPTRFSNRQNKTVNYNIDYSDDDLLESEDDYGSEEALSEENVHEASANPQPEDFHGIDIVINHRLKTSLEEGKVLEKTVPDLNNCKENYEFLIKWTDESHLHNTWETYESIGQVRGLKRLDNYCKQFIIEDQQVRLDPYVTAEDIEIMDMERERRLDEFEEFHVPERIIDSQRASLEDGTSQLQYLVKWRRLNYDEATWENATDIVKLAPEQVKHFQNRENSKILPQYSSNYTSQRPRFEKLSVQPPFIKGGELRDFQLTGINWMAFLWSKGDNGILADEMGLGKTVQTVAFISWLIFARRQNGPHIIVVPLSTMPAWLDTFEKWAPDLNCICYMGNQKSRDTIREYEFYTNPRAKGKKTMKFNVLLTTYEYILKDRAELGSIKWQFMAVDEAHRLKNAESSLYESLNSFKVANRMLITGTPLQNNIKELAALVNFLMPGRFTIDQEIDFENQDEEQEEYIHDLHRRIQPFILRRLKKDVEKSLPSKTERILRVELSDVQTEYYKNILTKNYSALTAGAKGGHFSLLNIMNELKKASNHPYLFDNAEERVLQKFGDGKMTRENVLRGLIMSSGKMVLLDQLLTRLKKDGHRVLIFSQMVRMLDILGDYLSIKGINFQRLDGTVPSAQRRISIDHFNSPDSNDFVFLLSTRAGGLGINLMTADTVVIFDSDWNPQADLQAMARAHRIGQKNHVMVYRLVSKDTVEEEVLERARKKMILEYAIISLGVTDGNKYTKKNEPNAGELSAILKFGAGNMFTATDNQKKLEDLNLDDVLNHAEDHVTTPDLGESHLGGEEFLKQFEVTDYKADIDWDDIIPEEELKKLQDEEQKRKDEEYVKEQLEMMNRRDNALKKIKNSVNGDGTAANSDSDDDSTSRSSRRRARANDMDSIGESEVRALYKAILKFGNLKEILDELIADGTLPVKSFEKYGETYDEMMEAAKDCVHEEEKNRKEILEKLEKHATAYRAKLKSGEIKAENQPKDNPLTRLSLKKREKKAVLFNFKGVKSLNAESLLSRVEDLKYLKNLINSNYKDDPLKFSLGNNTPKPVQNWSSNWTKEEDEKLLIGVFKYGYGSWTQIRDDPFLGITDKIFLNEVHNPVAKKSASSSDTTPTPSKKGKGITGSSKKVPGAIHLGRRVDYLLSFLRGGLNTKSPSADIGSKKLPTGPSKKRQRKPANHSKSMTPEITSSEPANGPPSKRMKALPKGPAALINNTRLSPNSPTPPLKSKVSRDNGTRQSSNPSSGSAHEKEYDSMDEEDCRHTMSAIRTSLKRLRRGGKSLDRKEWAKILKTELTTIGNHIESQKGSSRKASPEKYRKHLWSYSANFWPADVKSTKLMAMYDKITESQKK
Chain of Protein translocase subunit SecA (Escherichia coli (strain K12)) (P10408 whole entry): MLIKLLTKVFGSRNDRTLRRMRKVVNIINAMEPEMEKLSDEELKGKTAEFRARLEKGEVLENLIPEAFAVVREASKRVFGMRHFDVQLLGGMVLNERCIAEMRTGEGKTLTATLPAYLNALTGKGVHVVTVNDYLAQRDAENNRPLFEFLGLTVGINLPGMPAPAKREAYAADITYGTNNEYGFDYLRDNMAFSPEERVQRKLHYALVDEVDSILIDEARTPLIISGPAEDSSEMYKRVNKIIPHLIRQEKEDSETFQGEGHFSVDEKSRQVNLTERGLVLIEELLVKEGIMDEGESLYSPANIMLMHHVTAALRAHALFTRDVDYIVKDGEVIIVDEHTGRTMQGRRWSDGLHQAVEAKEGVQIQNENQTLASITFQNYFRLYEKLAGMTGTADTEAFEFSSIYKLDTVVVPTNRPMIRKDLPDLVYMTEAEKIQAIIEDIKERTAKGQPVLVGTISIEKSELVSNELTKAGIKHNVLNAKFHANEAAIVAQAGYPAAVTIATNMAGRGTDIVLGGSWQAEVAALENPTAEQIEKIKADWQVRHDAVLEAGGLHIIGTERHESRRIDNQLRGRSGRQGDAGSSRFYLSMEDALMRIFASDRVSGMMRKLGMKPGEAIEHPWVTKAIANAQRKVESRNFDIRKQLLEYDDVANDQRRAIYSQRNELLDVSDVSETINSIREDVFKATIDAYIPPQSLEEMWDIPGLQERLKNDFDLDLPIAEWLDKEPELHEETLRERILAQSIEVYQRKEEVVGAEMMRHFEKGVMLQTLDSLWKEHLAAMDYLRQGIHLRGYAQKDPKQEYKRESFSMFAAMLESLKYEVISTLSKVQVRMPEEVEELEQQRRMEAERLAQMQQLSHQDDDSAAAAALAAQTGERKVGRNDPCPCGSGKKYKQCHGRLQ
Chain of Sialic acid-binding Ig-like lectin 9 (Homo sapiens) (Q9Y336 whole entry): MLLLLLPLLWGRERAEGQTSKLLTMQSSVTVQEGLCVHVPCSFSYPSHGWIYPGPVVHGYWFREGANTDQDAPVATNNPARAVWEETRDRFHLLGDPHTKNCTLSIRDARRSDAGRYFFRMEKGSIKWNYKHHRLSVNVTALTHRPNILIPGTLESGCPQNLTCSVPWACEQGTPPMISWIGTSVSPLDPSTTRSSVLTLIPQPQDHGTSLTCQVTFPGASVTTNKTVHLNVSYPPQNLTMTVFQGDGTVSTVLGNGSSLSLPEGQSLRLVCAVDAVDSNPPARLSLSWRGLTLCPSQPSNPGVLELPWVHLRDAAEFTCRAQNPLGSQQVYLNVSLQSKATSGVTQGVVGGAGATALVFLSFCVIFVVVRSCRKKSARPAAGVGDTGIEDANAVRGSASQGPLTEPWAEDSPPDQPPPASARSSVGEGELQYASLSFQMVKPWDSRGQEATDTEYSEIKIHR

Regarding `Cc1nc(C)c(C(=O)N2CCCC2c2nnc3n2CCCCC3)s1` (stereo not given), the Percent Effect is -2.68% in [1]; 13.5% in [2]; -4.05% in [3]; 1.58% in assay [4]; 0.586% with Trypanosoma cruzi; 5.42% in assay [5]. Also, the Percent Effect was 14.3% in [6]; 3.62% in the assay filed under Homo sapiens; 11.9% in assay [7]; 11% in assay [8]; -0.436% in assay [9].
Regarding `c1cnc(-c2nc(CNCCn3cccn3)cs2)nc1`, the Percent Effect in assay [1] is -0.355%; in assay [2] it was -2.63%; in [3], 7.92%; in assay [4], -0.779%; with Trypanosoma cruzi it was -1.5%; in [5] it was -2.68%. For the same molecule, the Percent Effect in assay [6] was 7.18%; in the assay filed under Homo sapiens, 9.32%; in assay [7] it was -0.49%; in assay [8], -4.88%; in [9], -6.78%.
In the case of `CCC(=O)N1CCC2(COCc3c(C)nc(N(C)C)nc32)C1` (stereo not given), the Percent Effect in assay [1] is -9.59%; in [2], 0%; in assay [3] it was 0.948%; in [4] it was 16.9%; in the assay with Trypanosoma cruzi, -0.586%; in [5] it was -0.417%. Besides, the Percent Effect is 10.7% in assay [6]; 4.78% in the assay listed under Homo sapiens; 0% in [7]; 3.66% in assay [8]; -4.5% in [9].
Turning to `O=C(C1CCC1)N1CCCC1c1nnc2n1CCCCC2` (stereo not given), the Percent Effect in assay [1] is -0.546%; in assay [2] it was 13.5%; in [3], -1.97%; in [4], -4.28%; in the assay with Trypanosoma cruzi, 2.34%; in assay [5], 33.3%. Also, the Percent Effect was 9.89% in assay [6]; 27.9% in the assay listed under Homo sapiens; 11.9% in assay [7]; 15.8% in assay [8]; 2.32% in [9].
As for `Cc1ccc(Cn2ccc(NS(C)(=O)=O)n2)cc1`, the Percent Effect is -6.83% in [1]; 5.2% in [2]; -4.69% in assay [3]; -0.383% in assay [4]; -2.46% in the assay with Trypanosoma cruzi; -5.52% in assay [5]. Besides, the Percent Effect in assay [6] is 9.32%; in the assay listed under Homo sapiens it was -2.78%; in assay [7], 3.23%; in assay [8], 13.6%; in assay [9] it was 1.11%.
With `COc1cccc(CN(C)Cc2cccc(C#N)c2)c1OC`, the Percent Effect in assay [1] was -2.4%; in [2], 10.8%; in assay [3] it was -3.58%; in assay [4], 5.68%; with Trypanosoma cruzi it was 5.08%; in [5], 23.3%. The Percent Effect in assay [6] is 8.88%; in the assay listed under Homo sapiens, 7.86%; in assay [7], 1.98%; in [8], -1.22%; in [9] it was -6.76%.
On to `COc1ccc(OC)c(C(C)Nc2nc3c(C)nn(C)c3c(=O)n2C)c1` (stereo not given), for which the Percent Effect was -5.58% in [1]; -5.2% in assay [2]; 5.05% in assay [3]; 1.13% in assay [4]; -6.2% with Trypanosoma cruzi; -22.1% in [5]. In addition, the Percent Effect was 14.8% in assay [6]; 38.9% in the assay filed under Homo sapiens; -2.15% in assay [7]; -3.7% in [8]; -5.55% in [9].
For `CC(Cc1ccco1)NC(=O)Nc1ccc(S(C)(=O)=O)nc1` (stereo not given), the Percent Effect in [1] was -4.47%; in assay [2], 18.4%; in [3] it was -6.45%; in [4], -1.24%; with Trypanosoma cruzi, 4.13%; in assay [5], -0.383%. Also, the Percent Effect in assay [6] is 9.52%; in the assay listed under Homo sapiens, 21.8%; in [7], 9.31%; in assay [8], 19.5%; in assay [9], -12.4%.
In the case of `Cc1ccsc1C(=O)NCCCn1nc2ccccn2c1=O`, the Percent Effect in [1] is -1.75%; in assay [2], 16.2%; in assay [3] it was -0.37%; in assay [4], -0.759%; in the assay on Trypanosoma cruzi, -3.99%; in [5], 1.66%. For the same molecule, the Percent Effect in [6] is 9.52%; in the assay listed under Homo sapiens, 20.9%; in assay [7] it was 5.94%; in assay [8], 18.3%; in assay [9] it was -8.98%.
For the molecule `CCn1cc(CN(C)S(=O)(=O)c2cc(Cl)ccc2Cl)cn1`, the Percent Effect was -0.942% in assay [1]; 14.7% in assay [2]; -0.125% in assay [3]; -2.27% in [4]; -6.09% in the assay with Trypanosoma cruzi; -8.98% in [5]. The Percent Effect in assay [6] is 15.9%; in the assay listed under Homo sapiens, 2.3%; in [7], 0%; in assay [8], 7.69%; in [9], -9.05%.
